According to PubChem BioAssay (NCI):
The panel holds about 79,000 compounds, 15% with a hit somewhere; the sample as a whole holds those more often. Unmarked numbers belong to inactive results. Active and inactive are the calls of the source. Rule as the data show it: active = growth inhibition above about 70%; inactive = the rest.

Legend:
[1] = NCI Yeast Anticancer Drug Screen. Data for the rad50 strain (AID 155);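 also: 0% = growth of vehicle-only cultures of the same strain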; details: S. cerevisiae rad50 strain growth inhibition, stronger effect = higher value
How it was run: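 Inhibition values express reduced yeast growth in compound-treated cultures relative to vehicle-treated controls.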

[2] = NCI Yeast Anticancer Drug Screen. Data for the mec2-1 strain (AID 157); details: S. cerevisiae mec2-1 strain, stronger effect = higher value
How it was run: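 Test agents were screened against the mec2-1 yeast strain, with defined DNA repair or cell cycle alteration. Growth was scored as inhibition against vehicle-only controls.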

[3] = NCI Yeast Anticancer Drug Screen. Data for the sgs1 mgt1 strain (AID 161);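 also: 0% = growth of cultures given vehicle only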; details: S. cerevisiae sgs1 mgt1 strain, stronger effect = higher value
How it was run: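 Inhibition of yeast growth, normalised to vehicle-treated controls, is reported for a strain bearing genetic alterations in DNA damage repair.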

[4] = NCI Yeast Anticancer Drug Screen. Data for the cln2 rad14 strain (AID 165);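 also: 0% = growth equal to vehicle treated cultures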; details: S. cerevisiae cln2 rad14 strain, stronger effect = higher value
How it was run: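 Growth of compound-exposed yeast (cln2 rad14 genotype) measured and expressed as inhibition relative to vehicle.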

[5] = NCI Yeast Anticancer Drug Screen. Data for the bub3 strain (AID 167); details: S. cerevisiae bub3 mutant strain, stronger effect = higher value
How it was run: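 Steps: expose the mutant yeast strain to compound; grow alongside vehicle-treated cultures; measure growth; express inhibition against the vehicle cultures.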

[6] = NCI Yeast Anticancer Drug Screen. Data for the mlh1 rad18 strain (AID 175); details: S. cerevisiae mlh1 rad18 strain growth inhibition, stronger effect = higher value
How it was run: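 In this whole-cell yeast screen, a strain with altered DNA damage repair is challenged with compound, and its growth is measured against matched vehicle-treated controls.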

[7] = at 5.0 µM (retest, dose inferred, filed as 0.5)
[8] = at 50.0 µM (retest, dose inferred, filed as 5.0)

Row | Structure (SMILES) | growth inhibition [1, 7] [%] | growth inhibition [1, 8] | growth inhibition ([1]; at 50.0 µM) | growth inhibition [2, 7] [%] | growth inhibition [2, 8] | growth inhibition ([2]; at 50.0 µM) | growth inhibition [3, 7] [%] | growth inhibition [3, 8] | growth inhibition ([3]; at 50.0 µM) | growth inhibition [4, 7] [%] | growth inhibition [4, 8] | growth inhibition ([4]; at 50.0 µM) | growth inhibition [5, 7] [%] | growth inhibition [5, 8] | growth inhibition ([5]; at 50.0 µM) | growth inhibition [6, 7] [%] | growth inhibition [6, 8] | growth inhibition ([6]; at 50.0 µM)
1 | S=c1nc(N2CCCCC2)ss1 | 41 | 94% (active) | 95.2% (active) | 1 | 75% (active) | 66% | 18 | 93% (active) | 97.2% (active) | 17 | 70% (active) | 57.9% | 17 | 97% (active) | 46.5% | 24 | 94% (active) | 97.2% (active)
2 | COc1ccc(OC)c(C(Cc2ccnc3ccccc23)Cc2ccnc3ccccc23)c1 | 1 | 97% (active) | 99% (active) | -14 | 97% (active) | 99.2% (active) | 3 | 99% (active) | 99% (active) | 1 | 99% (active) | 98.6% (active) | 10 | 98% (active) | 98.8% (active) | -3 | 97% (active) | 98.8% (active)
3 | CC(=O)n1nc2c(c1CC(C)C)C(=O)C(Nc1ccccc1)=CC2=O | 1 | 100% (active) | 77% (active) | 1 | 100% (active) | 68.2% | 1 | 100% (active) | 80.2% (active) | 6 | 99% (active) | 27.9% | -2 | 99% (active) | 23.2% | 1 | 99% (active) | 78.3% (active)
4 | Clc1ccc(-c2nc3ccc(Cl)cc3[nH]2)cc1 | -2 | 90% (active) | 76.8% (active) | -3 | 88% (active) | 86.7% (active) | -5 | 93% (active) | -30.9% | 0 | 92% (active) | 84.3% (active) | 19 | 96% (active) | 88% (active) | -38 | 54% | 35.3%
5 | COc1ccc2nc3cc(Cl)ccc3c(Nc3ccc(O)c(CNCCO)c3)c2c1 | -27 | 63% | 88.9% (active) | -1 | -6% | 31.9% | -5 | 44% | 81% (active) | -2 | -11% | 17.2% | 0 | -4% | -7.15% | -9 | 12% | 29.6%
6 | C[C@H](CCC(=O)O)[C@H]1CC[C@H]2[C@@H]3[C@@H](O)C[C@@H]4C[C@H](O)CC[C@]4(C)[C@H]3CC[C@]12C | 14 | 97% (active) | 79.9% (active) | 7 | 96% (active) | 99% (active) | 19 | 99% (active) | 81.3% (active) | -1 | 97% (active) | 76.5% (active) | 21 | 99% (active) | 98.5% (active) | 12 | 99% (active) | 88.7% (active)
7 | NC(CCCNc1nc(O)cc(=O)[nH]1)C(=O)O (stereo not given) | -166 | -176% | 18.2% | -51 | -54% | 13.4% | -66 | -68% | 7.3% | -63 | -80% | 66% | -68 | -73% | 0.7% | -127 | -125% | -5%
8 | O=CNc1ccc2c(c1)Cc1cc(NC=O)ccc1-2 | -4 | 81% (active) | 91% (active) | -3 | 25% | 34.5% | 18 | 82% (active) | 91.4% (active) | -34 | 10% | -6.85% | 2 | -9% | 7.8% | 14 | 79% (active) | 74.2% (active)
9 | O=C(O)C1CC2C3(Cl)C(Cl)=C(Cl)C(Cl)C2(CC1c1c2ccc(=O)c(O)c-2oc2c(O)c(O)ccc12)C3(Cl)Cl (stereo not given) | 5 | 96% (active) | 49.9% | 21 | 97% (active) | 49.6% | 3 | 97% (active) | -0.25% | 9 | 93% (active) | 53.2% | -2 | 96% (active) | 46.2% | 4 | 95% (active) | 51.5%
10 | O=c1cc(-c2ccccc2)[nH]c2ccc(N3CCCC3)cc12 | 17 | 26% | -26.8% | 7 | 9% | -4.35% | 13 | 13% | -29.9% | 0 | 7% | 7.25% | 14 | 6% | -8.65% | 11 | 5% | 0.5%
